RORg inh: blocks mouse ROR gamma transcriptional activity. AID 2551. Potency, µM (series often up to 53.6 µM), inactives show top-dose activity change, negative = inhibition, hits mostly inhibitors. 310,000 tested, 5.4% active. Drosophila S2 Gal4-RORgamma UAS-luciferase reporter, 20 h. P51450; also: potency is read from the fitted curve at half-maximal effect; % is scaled to controls: 0 for no effect and ±100 for the full control effect; nearly all actives have a fitted effect of over 60% in size
Target sequence (P51450 whole entry, looked up, the tested form may be a part): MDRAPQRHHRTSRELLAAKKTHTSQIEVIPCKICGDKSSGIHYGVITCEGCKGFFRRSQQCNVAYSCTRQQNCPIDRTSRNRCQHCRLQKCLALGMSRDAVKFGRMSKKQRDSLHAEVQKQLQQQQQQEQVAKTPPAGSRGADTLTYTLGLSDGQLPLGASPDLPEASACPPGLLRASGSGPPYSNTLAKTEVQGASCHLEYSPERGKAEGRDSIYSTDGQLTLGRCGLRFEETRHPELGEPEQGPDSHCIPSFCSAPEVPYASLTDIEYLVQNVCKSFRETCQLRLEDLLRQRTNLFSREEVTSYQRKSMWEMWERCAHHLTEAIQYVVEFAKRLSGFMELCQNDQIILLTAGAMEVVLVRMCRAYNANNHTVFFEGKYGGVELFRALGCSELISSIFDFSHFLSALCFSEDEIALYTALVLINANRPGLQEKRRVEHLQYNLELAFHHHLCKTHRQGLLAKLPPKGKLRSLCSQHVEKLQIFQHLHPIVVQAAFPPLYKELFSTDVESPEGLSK
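Compounds are pin-transferred onto Drosophila Schneider cells expressing a copper-inducible Gal4–ROR gamma transactivation domain fusion. After 1 hr, copper sulfate is added to 700 uM final; luciferase is read 20 hr later.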
Giardia killer: kills Giardia lamblia | Giardia lamblia trophozoite viability | activity change, % at 7.66 µM, hits read low | 340,000 tested, 0.15% active; in the data active = activity change below about -80%; inconclusive = between about -30% and that limit;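 also: parasites exposed to compound for two days anaerobically before the ATP read; % is scaled to controls: 0 for no effect and ±100 for the full control effect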
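ATP-content bioluminescence gauges trophozoite survival. Cells (100/well) receive compound and incubate anaerobically for 48 hrs at 37 deg C; detection reagent follows for 15-30 min at room temperature.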
BRCA1 expr up: BRCA1 expression activation | MCF7-BRCA1-FFLuc reporter, luminescence, 48 h; response scale: scaled: vehicle 0%, 10 µM genistein 100% | Potency, µM (doses to about 46.1 µM), without a hit: at the highest dose activation, hits mostly activators | 380,000 tested, 1.1% active | AID 624202; also: potency is read from the fitted curve at half-maximal effect; nearly all actives have a fitted effect of over 80% in size
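MCF7-BRCA1-FFLuc, 2000 cells/well; 2 h attach, 37 °C/5% CO2; compound 48 h; luciferase substrate 15 min; luminescence end-point. Norm. to genistein 10 microM max activation and DMSO; concentration-response curves fitted.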
VP16 counter: inhibits Gal4-VP16 luciferase reporter, ROR gamma counter-screen; Drosophila S2 Gal4-VP16 UAS-luciferase, luminescence, 20 h; Potency, µM (titrated, usually from 53.6 µM), for inactives: at the top dose activity, negative = inhibition, usual class: inhibitors; 310,000 tested, 3.5% active; AID 2546;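 also: Gal4-VP16 expression switched on by copper sulfate through the metallothionein promoter; potency is read from the fitted curve at half-maximal effect; % is scaled to controls: 0 for no effect and ±100 for the full control effect; nearly all actives have a fitted effect of over 50% in size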
ELG1 DNA repair: ELG1-dependent DNA repair inhibition; HEK293T ELG1-luciferase reporter, luminescence, 16 h; DNA damage induced by 5-fluorouridine; Potency, µM (top dose mostly 46.1 µM), for inactives: at the highest dose activity change, negative = inhibition, most hits filed as inhibitors; 330,000 tested, 2.3% active; also: potency is read from the fitted curve at half-maximal effect; % is scaled to controls: 0 for no effect and ±100 for the full control effect; nearly all actives have a fitted effect of over 55% in size
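Luminescence from the luciferase reporter, measured 30 min after ONE-Glo reagent at room temperature, was the read-out. Beforehand, 2,000 cells per well were exposed for 16 hr at 37 °C to 5-fluorouridine together with compound or vehicle.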
p53 reactivation: re-activators of mutant p53; H1299 p53-A138V BP100-luciferase reporter, luminescence, 24 h; Potency, µM (highest dose often 92.2 µM), without a hit: at the top dose activity change, positive = activation, hits mostly activators; 320,000 tested, 0.063% active; AID 504706; also: potency is read from the fitted curve at half-maximal effect; % of control where 0% means no effect; nearly all actives have a fitted effect of over 45% in size
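H1299 (p53-null), stable ts p53-A138V + BP100-Luc; 1000 cells/well, Opti-MEM/10% FBS; cpd 4 pt, 1:5; 24 h, 37 deg C, 5% CO2; detection reagent 10 min RT; luminescence.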
The depositor's hits bear a star; u = inconclusive; x = no result given; [ ] = remark or other dose. Only some compounds are listed: those with a hit (about 7.6% of all), similar ones and a draw of the others. Unless noted, calls follow the shape of the dose curve; as a rule, active = well fitted curve in the direction sought with a large enough effect; inconclusive = small, poorly fitted or top-dose-only effect, or another doubt; inactive = no such curve, though single readings can be large; an effect the other way counts as inactive or inconclusive.

SMILES	RORg inh	Giardia killer	BRCA1 expr up	VP16 counter	ELG1 DNA repair	p53 reactivation
Cc1csc(SCC(=O)Nc2nc(-c3ccccc3)cs2)n1	u	-15.7	63.5%	-3.9%	u	u
O=C(Nc1ccccc1Cl)N(Cc1nc2ccccc2c(=O)[nH]1)Cc1cccs1	11.2µM*	2.8	-42.5%	u	u	3.8%
O=Nc1c(O)c2ccccc2c2ccccc12	x	-19.8	-31.6%	x	x	x
COc1ccc(-c2cc(C(=O)N3CCN(c4ncccn4)CC3)c3ccccc3n2)c(OC)c1	-2.2%	-27.6	-13.7%	3.1%	9.2µM*	-19.9%
CC(C)NC(=O)CSCc1cccc(Br)c1	19.9%	6.2	10.3%	9.6%	12.4%	4.5%
COc1ccc(Nc2nc(C)nc3sc4c(c23)CCC4)cc1O	-25.6%	-20.6	-53.9%	-11.2%	-6.0%	1.6%
Cc1occc1C(=O)N1N=C(C2CC2)CC1(O)C(F)(F)F (stereo not given)	7.94µM*	26.8	-23.3%	u	-2.2%	9.0%
Cc1cccc(OCc2n[nH]c(=S)o2)c1	-37.7%	-16.3	-0.8%	-9.3%	5.0%	-10.3%
Cc1oc2c(c(C)cc3oc(=O)c(CC(=O)NCC(=O)NCC(=O)NCC(C)O)c(C)c32)c1C (stereo not given)	-2.5%	4.6	14.7%	7.5%	8.4%	-2.8%
CCOc1ccccc1C(=O)N[C@H](C(=O)OCc1csc(CC(=O)Nc2ccc(C)cc2)n1)C(C)C	x	-19.5	-43.4%	x	23.1µM*	-4.7%
COc1ccc(C(=O)N/N=C/c2ccc(OC)c(COc3ccccc3)c2)cc1	27.0%	-14.3	-0.8%	27.2%	12.0%	1.1%
N=c1n(Cc2ccccc2)c2ccccc2n1CC(O)COc1ccccc1 (stereo not given)	5.4%	-10.3	-77.2%	-21.2%	u	-39.5%
CCOc1ccccc1OCC(=O)Nc1cccc(S(=O)(=O)NC2=NCCCCC2)c1	x	7.0	-20.5%	x	u	-1.3%
Fc1ccccc1NC(=S)NCCc1cccc(Cl)c1	7.08µM*	-10.9	7.94µM*	10µM*	u	u
CCn1c(C)nc2cc(C(=O)NNC(=O)c3ccc(C)cc3)ccc21	x	-17.2	u	x	u	u
Cc1ncc(C(=O)Nc2ccccc2)[nH]1	x	4.1	2.82µM*	x	x	x
O=C(/C=C\Nc1ccccn1)c1ccc(Cl)cc1	7.08µM*	-24.2	u	10µM*	u	4.5%
Cc1cccc(OCC(=O)Nc2ccccc2N2CCCCC2)c1C	x	11.0	-85.4%	x	8.9%	-5.7%
Cc1ccc(C(=O)NC(=S)N2CCCCCC2)cc1	x	-23.0	35.4%	x	u	7.4%
O=C1C(=O)c2ccccc2C(O)=C1c1ccccc1F	-18.6%	5.5	-14.8%	1.26µM*	-12.5%	-0.9%
N#Cc1ccc(C(=O)Nc2ccn(-c3ccccc3)n2)cc1	40.5%	8.3	4.2%	-1.1%	23.1µM*	3.5%
O=C(NC1CCCC(C(F)(F)F)C1)c1ccc([N+](=O)[O-])o1 (stereo not given)	x	-90.7*	-108.8%	x	-20.8%	-18.9%
Cc1[nH]n(-c2ccccc2)c(=O)c1C(=O)Nc1ccccc1	8.2%	-3.9	30.1%	-10.6%	u	24.6%
O=C(NCCCN1CCCCCC1)[C@@H](c1ccccc1)C1CCCCC1	1.2%	x	x	0.7%	x	x
COc1ccc(/C=N/Nc2nc(Nc3ccccc3)nc(N3CCCCC3)n2)c(OC)c1	3.16µM*	-11.1	-1.1%	11.2µM*	20.6µM*	26.4%
SMILES	RORg inh	Giardia killer	BRCA1 expr up	VP16 counter	ELG1 DNA repair	p53 reactivation
COc1ccc(CC(=O)N2CCc3ccccc3C2)cc1	23.6%	-7.6	56.3%	26.1%	u	15.5%
O=C(COC(=O)Cc1n[nH]c(=O)c2ccccc12)Nc1ncc(Cl)cc1Cl	x	9.6	-0.8%	x	0.2%	-1.9%
CCCNCC(=O)Nc1sc2c(c1C(=O)Nc1c(C)n(C)n(-c3ccccc3)c1=O)CCCC2	x	x	-2.7%	x	x	x
CN(C)S(=O)(=O)Nc1ccc(Br)cc1F	0.0%	3.6	-1.7%	-6.7%	10.9%	-4.5%
O=C(Nc1cccnc1)c1ccc([N+](=O)[O-])o1	-38.4%	-85.8*	-74.0%	u	u	-19.1%
O=C(CSc1nnc(-c2ccncc2)n1Cc1ccco1)OC1CCCCC1	10µM*	0.4	-9.8%	u	4.3%	1.1%
O=C1C(=O)N(CCCn2ccnc2)C(c2cccc(Br)c2)/C1=C(\O)c1ccc2c(c1)OCCO2 (stereo not given)	-4.9%	-9.5	2.7%	4.6%	u	23.6%
CC(=O)Nc1cccc(NC(=O)Nc2cccc3ccccc23)c1	0.2%	-21.6	-2.0%	-3.2%	-8.8%	8.8%
COc1ccc(-c2cc(C(=O)N3CCN(c4ccccc4F)CC3)c3ccccc3n2)c(OC)c1	x	13.8	-50.4%	x	5.8µM*	x
O=C(Nc1nc2c(ccc3ccccc32)s1)c1ccco1	-1.1%	-14.4	-49.8%	9.0%	u	2.9%
Cc1ccc(OCC(=O)Nc2ccc3c(c2)OC(F)(F)O3)c([N+](=O)[O-])n1	30.6%	u	-20.5%	-19.1%	2.7%	-2.1%
C[C@]12C=CC(=O)C=C1CC[C@@H]1[C@@H]2C(=O)C[C@@]2(C)[C@H]1CC[C@]2(O)C(=O)COC(=O)CCC(=O)O	-0.5%	8.9	-11.9%	-3.0%	10.5%	-2.7%
COc1ccccc1S(=O)(=O)Cc1ccc(C(=O)N2CCOCC2)o1	-12.5%	-8.4	4.0%	-0.8%	16.3%	6.7%
Cc1ccc(-c2nnc(Nc3cccc(O)c3)c3ccccc23)cc1S(=O)(=O)NCCO	19.7%	-3.3	-8.5%	-14.3%	-17.0%	-10.7%
Cc1ccc(CS(=O)(=O)CCC(=O)O)cc1	10.9%	-13.7	-10.7%	-9.8%	u	0.1%
Nc1ccc(N2CCN(c3ccc(F)cc3)CC2)cc1	7.0%	6.6	11.8%	-20.2%	6.51µM*	6.6%
C/C(=N\NC(=O)c1ccccc1)c1ccccc1F	-32.0%	23.8	u	-18.9%	u	-5.4%
OCCN(CCO)c1nc(N2CCCCC2)c2nc(N(CCO)CCO)nc(N3CCCCC3)c2n1	u	-7.2	-22.5%	-13.6%	0.461µM*	x
O=C(N/N=C\c1cc(Br)ccc1O)c1ccc(S(=O)(=O)N2CCCCC2)cc1	3.55µM*	9.2	-87.7%	3.98µM*	u	13.8%
CCOC(=O)N1CCC(NC(=O)c2ccc3c(c2)N(Cc2ccccc2)CCS3)CC1	19.3%	13.0	-34.4%	-6.7%	14.6µM*	0.5%
O=C(Nc1nnc(-c2ccc(Cl)s2)o1)C1CC1	-2.2%	7.3	24.6%	-6.6%	-1.3%	12.2%
